Screening data deposited in PubChem by National Center for Advancing Translational Sciences (NCATS).
The sample as a whole holds a higher share of hits than the screen did.
FBPA Giardia inh – Giardia lamblia aldolase inhibition; AID 2451; A8B2U2; Potency, µM (titrated, usually from 59.6 µM), for the others: at the highest dose activity, negative = inhibition, usual class: inhibitors; purified Giardia FBPA; 0.71% of 290,000 active; further: potency means the concentration at half of the fitted maximal effect; on the % scale 0 is the no-effect control and ±100 the full control effect; nearly all actives have a fitted effect of over 55% in size
Target sequence (A8B2U2 whole entry, looked up): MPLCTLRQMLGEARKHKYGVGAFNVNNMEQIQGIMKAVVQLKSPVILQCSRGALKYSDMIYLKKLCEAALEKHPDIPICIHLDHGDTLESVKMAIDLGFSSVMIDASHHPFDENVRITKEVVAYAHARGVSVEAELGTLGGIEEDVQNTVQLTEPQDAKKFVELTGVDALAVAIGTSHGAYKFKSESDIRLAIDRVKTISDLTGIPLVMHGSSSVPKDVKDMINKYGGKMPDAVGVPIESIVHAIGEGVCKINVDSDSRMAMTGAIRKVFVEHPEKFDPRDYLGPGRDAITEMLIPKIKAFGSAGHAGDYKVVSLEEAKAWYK
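40 nM FBPA preincubated 10 min at RT with compound (up to 57.5 uM final), then substrate plus GAPDH/TPI/NAD/arsenate coupling and diaphorase/resazurin added. Fluorescence read after 20 min at RT, 525/598 nm.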
RE007 growth inh – less growth of the S. pombe RE007 Vpr strain; S. pombe RE007 Vpr strain, BacTiter-Glo ATP luminescence, 24 h; Potency, µM (series often up to 92.2 µM), without a hit: top-dose activity change, negative = less growth, actives largely listed as inhibitors; 0.21% of 360,000 active; AID 651644; active means well fitted falling curve with a large enough effect; inconclusive means small, poorly fitted or top-dose-only effect; inactive means no such curve, though single readings can be large or run the other way; further: potency means the concentration at half of the fitted maximal effect; on the % scale 0 is the no-effect control and ±100 the full control effect; nearly all actives have a fitted effect of over 50% in size
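Fission yeast strain RE007, carrying one chromosomally integrated HIV-1 vpr copy, was seeded at OD 0.01 in PMG+AL medium with 23 nL pinned compound. After 24 h at 30 °C and 99% humidity, viability was read by BacTiter-Glo luminescence.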
Shiga toxin inh – Shiga toxin inhibition. Vero cells, Shiga toxin protein synthesis inhibition reporter. inhibition, % at 38.7 µM. 9.2% of 290,000 active. AID 2315; in the data active means inhibition mostly above about 28%, no sharp cut-off; inactive means mostly below about 43%; further: 0% is about no effect
Tb PYK inh – inhibitors of Trypanosoma brucei pyruvate kinase. Potency, µM (titrated, usually from 76.8 µM), without a hit: top-dose activity, negative = inhibition, actives largely listed as inhibitors. 0.12% of 410,000 active. TbPYK enzyme, Kinase-Glo Plus ATP luminescence, 45 min; further: potency means the concentration at half of the fitted maximal effect; on the % scale 0 is the no-effect control and ±100 the full control effect; nearly all actives have a fitted effect of over 50% in size
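TbPYK + substrate in 50 mM TEA pH 7.2, 100 mM KCl, 10 mM MgCl2, 0.05% BSA, 0.01% Tween-20; cpd pinned; ADP 130 uM final; 45 min RT; Kinase-Glo Plus 10 min; luminescence endpoint.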
LmPK inh – blocks Leishmania mexicana pyruvate kinase activity; Q27686; purified LmPK, Kinase-Glo ATP luminescence, 1 h; Potency, µM (highest dose often 57.5 µM), inactives show at the highest dose activity change, negative = inhibition, hits mostly inhibitors; 0.37% of 290,000 active; AID 1721; further: potency means the concentration at half of the fitted maximal effect; on the % scale 0 is the no-effect control and ±100 the full control effect
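ATP generated from ADP (0.1 mM) and PEP (0.5 mM) by 0.1 nM LmPK over 1 h at room temperature (pH 7.2 imidazole buffer) was detected by coupled luciferase luminescence. Values were normalized to uninhibited and no-enzyme wells.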
CHX counter – affects cycloheximide protein synthesis inhibition readout, counter-screen. AID 2314. cell reporter, cycloheximide protein synthesis inhibition counterscreen. 12% of 300,000 active. max response, %; in the data active means max response mostly above about 13%, no sharp cut-off; inactive means mostly below about 14%; further: read at 38.3 µM for the half of the compounds with a filed dose; 0% is about no effect
* marks the source's active call; other numbers are inactive results; u = inconclusive; x = no result shown; [ ] = dose if it differs, or a comment. Unless noted, the call rests on the fitted dose curve; in most records, active means well fitted curve in the direction sought with a large enough effect; inconclusive means small, poorly fitted or top-dose-only effect, or another doubt; inactive means no such curve, though single readings can be large; an effect the other way counts as inactive or inconclusive.

SMILES	FBPA Giardia inh	RE007 growth inh	Shiga toxin inh	Tb PYK inh	LmPK inh	CHX counter
CC(=O)c1c(C)[nH]c(C(=O)NCC2CCCCC2)c1C	12.2%	0.8%	63.2*	32.2%	1.3%	11.5
CC1(C)CNc2cc([N+](=O)[O-])ccc2S1	-10.5%	-17.5%	58.1*	3.8%	-1.8%	39.3*
Clc1ccccc1-c1nc(-c2cccnc2)no1	4.8%	u	83.4*	-0.9%	-27.6%	24.6*
COc1cc2c(cc1NC(=O)CSc1ccccc1)oc1ccccc12	-3.3%	-4.0%	19.1	-1.2%	-5.9%	29.0*
c1ccc2c(c1)nnn2-c1ncnc2sc3c(c12)CCCC3	13.5%	-8.4%	28.0	-4.0%	-1.8%	14.4*
COC(=O)C1=C(C)N(Cc2ccccc2)C(=NCc2ccco2)N[C@H]1c1ccc(Br)cc1	u	x	-5.5	x	-8.5%	-5.2
Cn1cc(C=C2C(=O)Nc3cccnc32)c2ccccc21	-25.9%	x	32.4*	x	x	30.3*
O=C(COc1ccc2ccccc2c1)Nc1nnc(-c2ccco2)s1	3.4%	u	4.3	4.7%	2.8%	-1.4
O=C(NCc1cccc(F)c1)c1noc2c1CCCC2	6.8%	u	54.3*	0.3%	-3.4%	39.0*
Cc1c(NC(=O)Nc2ccc(Br)cc2F)sc2nc3n(c(=O)c12)CCC(C)CC3 (configuration not stated)	x	x	x	0.0%	x	x
COC(=O)c1ccc(NC(=O)CC2C(=O)N(c3ccc(Cl)cc3)C(=O)N2Cc2cccs2)cc1 (configuration not stated)	x	x	x	-3.2%	x	x
Cc1cc(C)c2nc(N3CCCC(C(=O)NCCN4CCOCC4)C3)sc2c1 (configuration not stated)	0.9%	-10.3%	45.7*	-6.5%	-0.5%	36.2*
O=C(Nc1ccc2oc(-c3ccccc3F)nc2c1)c1cncc(Br)c1	-1.3%	9.5%	41.7*	-0.4%	1.5%	25.3*
CCN(C(=O)Cn1nc2c3cc(F)ccc3n(Cc3cccc(C)c3)cc-2c1=O)c1cccc(C)c1	x	x	x	3.4%	x	x
COc1cccc(CNC(=O)C2CCCN(S(=O)(=O)c3cn(C)cn3)C2)c1 (configuration not stated)	x	x	x	-7.7%	x	x
Cc1ccc(C(=O)Nc2nnc(-c3ccco3)o2)cc1C	u	-10.4%	57.4*	-1.0%	-9.3%	21.6*
CSc1cccc(NC(=O)N2CCc3ccc(NC(=O)c4ccccn4)cc3C2)c1	x	-15.6%	77.4*	-1.3%	-12.8%	18.4*
O=C(CC[C@H]1O[C@@H](n2cnc3c(NC(=O)c4ccccc4)ncnc32)[C@H](O)[C@@H]1O)NCc1ccco1	x	-3.8%	x	0.2%	x	x
O=C(NNC(=O)c1cccc2ccccc12)c1ccc(Cl)cc1	x	8.8%	x	2.0%	x	x
O=c1c(Cl)c(NCCCO)cnn1-c1nc2ccccc2[nH]1	-1.1%	u	137.5*	u	14.1µM*	83.9*
O=C(Nc1cccc(Cl)c1)c1ccncc1	-0.7%	-16.1%	8.8	-15.4%	-7.1%	-0.3
Cc1ccc(O)c(NC(=S)NC(=O)c2ccccc2Cl)c1	-7.1%	-25.1%	45.7	-4.8%	-0.5%	17.5*
O=C(N/N=C/c1cccc(F)c1)c1ccc(Cl)cc1	0.4%	2.7%	119.4*	-3.7%	-0.8%	44.2*
O=c1[nH]cc(-c2ccc(Br)cc2)n1Cc1ccccc1	12.3%	20.5%	-0.6	1.9%	6.5%	-3.2
CCS(=O)(=O)N1Cc2ccccc2CC1C(=O)Nc1ccc(OC)c(OC)c1 (configuration not stated)	-2.5%	-14.5%	-9.0	9.2%	2.9%	-3.1
SMILES	FBPA Giardia inh	RE007 growth inh	Shiga toxin inh	Tb PYK inh	LmPK inh	CHX counter
Cc1cc(C)nc(Nc2ccc(N3CCCC3)cc2)n1	-28.0%	8.9%	90.3*	-20.3%	-10.2%	30.3*
CCCc1cc(=O)[nH]c(SCC(=O)N(C)C2CCCCC2)n1	x	-3.3%	x	-2.0%	x	x
CCSc1nnc(Nc2ccccc2)s1	-3.5%	-22.2%	90.2*	2.7%	-14.6%	33.5*
COc1ccc(-c2nc(NC(=O)c3ccco3)sc2C)cc1	x	u	x	-6.0%	x	x
O=C(CN(C(=O)Cn1nnc(-c2cccs2)n1)c1ccc2c(c1)OCCO2)NC1CCCCC1	-5.6%	-3.7%	56.2*	4.7%	2.1%	32.1*
CCN(CC)c1nn2c(=O)c(C(=O)NCCc3ccc(C)cc3)cnc2s1	x	x	x	-3.0%	x	x
Cc1cc(C)nc(Nc2ccc(N3CCOCC3)cc2)n1	-22.7%	14.1%	70.4	-21.3%	-11.2%	17.1*
COc1ccc([C@H]2C[C@H](n3cc(-c4ccc(F)cc4)nn3)[C@@H](O)CN2C(=O)C2CCCCC2)cc1	x	-10.4%	x	-0.3%	x	x
CCS(=O)(=O)N1Cc2ccccc2CC1C(=O)Nc1cccc(OC)c1 (configuration not stated)	22.5%	12.8%	123.8*	-2.9%	-1.1%	23.9*
CCOC(=O)c1nc(Nc2ccc(Nc3ccccc3)cc2)c2ccccc2n1	-10.1%	24.3%	14.7	0.1%	10.0%	2.5
CCOc1ccc(N=c2scc(-c3ccccc3)n2CCO)cc1	-5.0%	-1.2%	43.2	-17.1%	2.3%	28.6*
COc1cccc(C(=O)n2c(SC)nc3cc4c(cc32)OCCO4)c1	-4.2%	33.2%	40.4	1.6%	-9.4%	17.1*
C/C(=N\NC(=O)OC(C)(C)C)c1ccc(-n2ccnc2)cc1	0.3%	-12.3%	15.6	5.4%	-5.9%	13.3
O=[N+]([O-])c1ccc2oc(-c3ccccc3)nc2c1	4.9%	u	69.1*	1.6%	1.0%	35.3*
COc1ccccc1NC(=O)c1cnc(SCC(=O)N2CCCc3ccccc32)n(C)c1=O	x	x	x	-1.8%	x	x
CC(C(=O)NCc1ccco1)c1ccc([N+](=O)[O-])cc1 (configuration not stated)	4.0%	8.7%	-4.2	-18.8%	-0.1%	-1.1
C[N+]1(C)CCN(C[C@@](O)(c2ccccc2)C2CCCCC2)CC1	x	x	x	4.8%	x	x
O=C(Cc1ccccc1)Nc1ccc2oc(-c3cccnc3)nc2c1	-2.5%	-5.2%	33.8*	-2.9%	-0.2%	21.0
CCOC(=O)C(CC)n1cnc2c(nnn2-c2cccc(OC)c2)c1=O (configuration not stated)	3.5%	5.8%	17.6	-0.1%	3.2%	17.0*
O=C(c1ccc(Cl)cc1)C1CCCN(Cc2ccon2)C1 (configuration not stated)	1.4%	-6.0%	-4.7	4.2%	-1.2%	-0.9
